A short description of assay [1]: yeast TOR pathway RPL19A-GFP modulators, primary screen, cell-based, S. cerevisiae, multiplex flow cytometry (AID 1862; in the data active = percent of DMSO control GFP below about 86%;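 also: lower values mimic rapamycin by blocking the RPL19A rise seen in DMSO cells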). The conditions noted are these: S. cerevisiae RPL19A-GFP strain, flow cytometry fluorescence, 3 h; at 10 µM; stronger effect = lower value. For orientation: Flow cytometry measures light scatter and fluorescence of single cells or particles in a stream.
Assay [2] in a line: modulators of MEP2-GFP levels in yeast, primary screen, S. cerevisiae, multiplex flow cytometry (AID 1867;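 active = GFP response, as percent of the DMSO control, above the screen-wide mean plus 3 SD, about 139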;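 also: median GFP channel fluorescence of barcode-gated MEP2-GFP cells measured by flow cytometry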). The note with it: S. cerevisiae MEP2-GFP strain, 3 h, at 10 µM, stronger effect = higher value, 100% means same as DMSO wells.
Assay [3] is described as follows: modulators of CIT2-GFP expression in yeast, primary screen, S. cerevisiae, GFP fusion, multiplex flow cytometry (AID 1870;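 active = percent response above a set limit, the screen-wide mean plus 3 SD, cut at about 130% in these data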;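 also: barcoded CIT2-GFP strain pooled with four other GFP strains with rapamycin as positive control; median GFP fluorescence per well over plate mean of DMSO wells so 100% = DMSO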). The conditions noted are these: 3 h, at 10 µM, stronger effect = higher value.
Assay [4] is described as follows: modulators of LAP4-GFP expression in yeast, primary screen, S. cerevisiae, multiplex flow cytometry (AID 1873). The conditions noted are these: 3 h, at 10 µM, stronger effect = higher value.
A short description of assay [5]: modulators of AGP1-GFP expression in yeast TOR pathway, primary screen, cell-based, multiplex flow cytometry, S. cerevisiae (AID 1887;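 active = GFP signal above the screen-wide mean plus 3 SD, that is over about 124.5% of the solvent control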;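 also: AGP1-GFP fusion strain of S. cerevisiae within a five-strain barcoded multiplex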). The note with it: 3 h, at 10 µM, stronger effect = higher value.
Assay [6] is described as follows: inhibitors of CD8+ T cell-vesicle binding, pilot screen, LFA-1/ICAM-1 modulator project, MLPCN validation set, flow cytometry (AID 2523;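 active = response below a set limit, under 55% cells CD8-positive and vesicle-bound, and CD8 cells' 90th-percentile brightness under 279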;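 as to vesicle binding response: mean PE anti-B7-1 fluorescence of CD8+ cells relative to row control; 100% = QL9-loaded vesicles with DMSO vehicle in the same plate row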). The conditions noted are these: 2C mouse CD8+ T cells, at 7 µM, stronger effect = lower value; double positive events: measured here: CD8+/vesicle+ event percentage.
The target in assay [7] is Integrin beta-1 (Homo sapiens) + Integrin alpha-4 (Homo sapiens) (UniProt P13612+P05556). The experiment in a line: inhibition of HUTS-21 binding to VLA-4, pilot screen, VLA-4 allosteric modulator project, U937 cells, HUTS-21 mAb, flow cytometry, validation set (AID 2674;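 active = inhibition above 50%, about 3 SD of the validation set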;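 also: antibody binding induced by the VLA-4 ligand LDV present at three times its Kd; 0% = LDV ligand with antibody and no compound and 100% = antibody without LDV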). The note with it: HUTS-21 LIBS mAb binding, at 6.7 µM, stronger effect = higher value, binding induced by LDV ligand.
Chain of Integrin beta-1 (Homo sapiens) + Integrin alpha-4 (Homo sapiens) (P05556 whole entry, looked up): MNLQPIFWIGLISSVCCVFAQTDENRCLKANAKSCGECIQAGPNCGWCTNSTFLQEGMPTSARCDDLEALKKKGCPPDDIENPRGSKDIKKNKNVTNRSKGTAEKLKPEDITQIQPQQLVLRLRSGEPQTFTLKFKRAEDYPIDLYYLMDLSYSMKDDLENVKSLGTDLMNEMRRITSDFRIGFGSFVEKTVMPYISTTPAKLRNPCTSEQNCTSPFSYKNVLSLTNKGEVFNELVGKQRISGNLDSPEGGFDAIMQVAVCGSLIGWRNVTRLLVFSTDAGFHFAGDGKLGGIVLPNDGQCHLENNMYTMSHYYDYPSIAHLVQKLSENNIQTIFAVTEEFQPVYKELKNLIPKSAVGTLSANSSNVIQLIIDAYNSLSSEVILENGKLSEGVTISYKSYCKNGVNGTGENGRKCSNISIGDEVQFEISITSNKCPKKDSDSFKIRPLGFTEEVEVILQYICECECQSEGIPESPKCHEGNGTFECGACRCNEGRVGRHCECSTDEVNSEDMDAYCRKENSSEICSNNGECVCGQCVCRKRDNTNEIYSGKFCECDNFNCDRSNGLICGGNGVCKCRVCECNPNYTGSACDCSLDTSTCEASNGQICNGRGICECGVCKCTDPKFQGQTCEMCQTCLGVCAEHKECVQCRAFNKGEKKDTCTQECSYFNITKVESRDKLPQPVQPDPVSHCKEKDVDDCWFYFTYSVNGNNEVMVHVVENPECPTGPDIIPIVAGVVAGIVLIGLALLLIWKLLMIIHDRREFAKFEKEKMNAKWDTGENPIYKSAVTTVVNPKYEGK
Chain of Integrin beta-1 (Homo sapiens) + Integrin alpha-4 (Homo sapiens) (P13612 whole entry, looked up): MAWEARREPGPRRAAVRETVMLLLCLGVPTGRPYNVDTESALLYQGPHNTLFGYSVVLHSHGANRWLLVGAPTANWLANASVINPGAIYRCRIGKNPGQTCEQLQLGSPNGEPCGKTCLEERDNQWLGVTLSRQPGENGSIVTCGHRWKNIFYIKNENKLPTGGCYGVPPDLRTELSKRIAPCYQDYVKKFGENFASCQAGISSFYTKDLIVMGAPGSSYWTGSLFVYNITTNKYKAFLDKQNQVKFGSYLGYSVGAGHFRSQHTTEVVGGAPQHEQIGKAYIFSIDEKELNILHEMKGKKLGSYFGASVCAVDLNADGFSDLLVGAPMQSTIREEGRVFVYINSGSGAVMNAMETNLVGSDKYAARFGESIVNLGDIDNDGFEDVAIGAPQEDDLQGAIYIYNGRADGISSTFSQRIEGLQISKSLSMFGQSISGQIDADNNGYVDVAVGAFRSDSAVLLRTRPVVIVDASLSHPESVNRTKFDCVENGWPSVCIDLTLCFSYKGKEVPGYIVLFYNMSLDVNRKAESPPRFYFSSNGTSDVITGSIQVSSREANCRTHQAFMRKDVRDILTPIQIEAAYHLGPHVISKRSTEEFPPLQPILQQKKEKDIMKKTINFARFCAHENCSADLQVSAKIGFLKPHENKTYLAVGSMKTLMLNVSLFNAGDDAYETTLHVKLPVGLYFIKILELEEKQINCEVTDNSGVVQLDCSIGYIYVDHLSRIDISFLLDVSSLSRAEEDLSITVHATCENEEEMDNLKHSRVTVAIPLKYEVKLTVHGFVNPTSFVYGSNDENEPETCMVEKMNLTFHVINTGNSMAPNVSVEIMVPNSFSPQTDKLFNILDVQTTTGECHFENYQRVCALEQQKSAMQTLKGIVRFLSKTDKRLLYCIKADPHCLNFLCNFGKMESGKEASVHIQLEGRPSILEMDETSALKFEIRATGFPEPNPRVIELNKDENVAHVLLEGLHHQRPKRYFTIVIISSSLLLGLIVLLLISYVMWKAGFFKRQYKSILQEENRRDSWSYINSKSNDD

Assay [8] in a line: superoxide lowering in aged yeast cells, pilot screen, validation compound set (AID 2706;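 active = superoxide response below 65% of plate, a cut near 3 SD across the whole screen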;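 also: yeast exposed to compound for one week at 30 degrees C before staining; 100% = mean of all compound wells on the same plate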). The note with it: S. cerevisiae aging, superoxide DHE fluorescence; at 10 µM; stronger effect = lower value.
Assay [9] addresses Beta-adrenergic receptor kinase 1 (Homo sapiens) (UniProt P25098). The experiment in a line: GRK2 binders displacing RNA aptamer, biochemical, validation, human GRK2, bead flow cytometry (AID 488806;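 active = aptamer binding inhibition above 30%, about 3 SD of noise from non-fluorescent compounds; inactive = inhibition at or below 30%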). The conditions noted are these: bead-bound GRK2, FAM-aptamer displacement, at 10 µM, stronger effect = higher value.
The target of assay [10] is Beta-2 adrenergic receptor (Homo sapiens) (UniProt P07550). As to the kind of experiment: beta2AR agonists driving receptor internalization, pilot screen, cell-based, FAP fluorogen, flow cytometry, validation set (AID 504459;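 active = percent response above 42, roughly 3 SD of non-fluorescent test compounds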;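 also: agonist-driven loss of surface beta2AR via internalization measured by FAP dye flow cytometry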). The conditions noted are these: Am2.2-beta2AR cells, FAP surface receptor flow cytometry; at 10 µM; stronger effect = higher value.
Chain of Beta-2 adrenergic receptor (Homo sapiens) (P07550 whole entry, looked up): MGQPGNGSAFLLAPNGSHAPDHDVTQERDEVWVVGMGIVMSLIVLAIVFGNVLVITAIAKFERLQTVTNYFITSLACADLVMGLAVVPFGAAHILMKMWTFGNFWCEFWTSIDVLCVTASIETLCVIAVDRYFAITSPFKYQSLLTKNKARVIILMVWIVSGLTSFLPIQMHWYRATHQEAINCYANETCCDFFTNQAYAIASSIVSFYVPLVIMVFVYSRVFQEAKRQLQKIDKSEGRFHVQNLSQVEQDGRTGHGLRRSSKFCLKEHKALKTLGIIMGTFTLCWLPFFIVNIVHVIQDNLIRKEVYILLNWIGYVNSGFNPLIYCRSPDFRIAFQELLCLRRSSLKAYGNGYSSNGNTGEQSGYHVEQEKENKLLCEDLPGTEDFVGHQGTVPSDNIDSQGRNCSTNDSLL
Assay [11] deals with AP-2 complex subunit beta (Homo sapiens) (UniProt P63010). The experiment in a line: inhibitors of arrestin peptide binding to AP2, pilot screen, biochemical, validation set, GST-AP2 beads, flow cytometry (AID 504541;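 active = inhibition above 54%, about 3 SD of non-fluorescent compounds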;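 also: AP2 carries R879A mutation and is captured from E. coli lysate; bead-bound FITC arrestin peptide fluorescence measuring arrestin peptide binding to AP2; 0% = DMSO wells and 100% = excess unlabeled arrestin peptide control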). The conditions noted are these: FITC arrestin peptide, at 10 µM, stronger effect = higher value, AP2 beta2 appendage fragment, R879A mutant.
Chain of AP-2 complex subunit beta (Homo sapiens) (P63010 whole entry, looked up, the tested form may be a part, one chain of several): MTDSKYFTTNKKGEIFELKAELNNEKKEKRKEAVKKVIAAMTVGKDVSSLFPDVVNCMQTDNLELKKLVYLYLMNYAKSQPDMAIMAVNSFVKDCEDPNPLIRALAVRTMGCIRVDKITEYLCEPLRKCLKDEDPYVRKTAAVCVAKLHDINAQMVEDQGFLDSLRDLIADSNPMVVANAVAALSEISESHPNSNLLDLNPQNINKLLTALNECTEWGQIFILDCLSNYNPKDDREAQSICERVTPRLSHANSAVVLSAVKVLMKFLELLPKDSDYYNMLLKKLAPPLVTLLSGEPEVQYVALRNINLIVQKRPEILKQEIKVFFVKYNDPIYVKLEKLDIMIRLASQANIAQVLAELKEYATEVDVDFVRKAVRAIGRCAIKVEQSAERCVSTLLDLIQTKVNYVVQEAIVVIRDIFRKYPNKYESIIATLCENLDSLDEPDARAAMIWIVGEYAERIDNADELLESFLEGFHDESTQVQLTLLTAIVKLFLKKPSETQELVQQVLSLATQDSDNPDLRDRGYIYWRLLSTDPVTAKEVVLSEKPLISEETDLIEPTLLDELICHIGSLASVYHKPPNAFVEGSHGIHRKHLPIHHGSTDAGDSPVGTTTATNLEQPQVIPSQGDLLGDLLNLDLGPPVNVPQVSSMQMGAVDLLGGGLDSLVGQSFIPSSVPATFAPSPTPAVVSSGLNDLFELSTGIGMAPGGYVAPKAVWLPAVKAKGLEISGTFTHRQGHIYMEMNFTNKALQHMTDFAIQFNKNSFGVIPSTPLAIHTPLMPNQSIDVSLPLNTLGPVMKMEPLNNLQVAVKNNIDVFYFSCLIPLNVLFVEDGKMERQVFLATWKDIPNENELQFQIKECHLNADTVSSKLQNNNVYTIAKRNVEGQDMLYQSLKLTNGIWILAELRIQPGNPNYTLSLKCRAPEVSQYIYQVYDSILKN
Assay [12] can be described thus: yeast V-ATPase proton transport modulators, S. cerevisiae, pHLuorin, HTS validation (AID 504600; in the data active = response above about 15%;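 also: plate controls were DMSO for no effect and reference compound for full effect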). The note with it: S. cerevisiae pHLuorin cytosolic pH, at 10 µM, stronger effect = higher value.
In assay [13] the test system is anti-desmoglein-3 scFv antibody binding to human DSG3. As to the kind of experiment: inhibitors of anti-DSG3 scFv binding to DSG3, pilot screen, biochemical, validation compound set, bead-based, flow cytometry (AID 588368;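 active = binding below the plate cutoff, the plate median minus 3 SD, with a reading above zero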;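 also: signal is the median channel fluorescence of bead-bound GFP antibody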). The note with it: Protein G beads, DSG3-Fc, scFv-GFP binding, at 10 µM, stronger effect = lower value.
Assay [14] in a line: inhibitors of fungal efflux pumps CDR1, CDR2, MDR1, pilot screen, validation compound set, multiplex, phenotypic (AID 588506;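 active = efflux inhibition above 0.42, the validation set average plus 4 SD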;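 also: Nile Red retained in cells so higher fluorescence means more efflux inhibition; 0 = negative control wells and 1 = enniatin B 25 µM full block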). The conditions noted are these: S. cerevisiae pump-expressing triplex, Nile Red efflux flow cytometry; at 10 µM; stronger effect = higher value; the pumps come from Candida albicans.
Assay [15] has as its target ATP-binding cassette sub-family B member 6 (Homo sapiens) (UniProt Q9NP58). As to the kind of experiment: ABCB6 transporter inhibitors, pilot screen, K562-ABCB6 cells, flow cytometry, validation set (AID 588550;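 active = inhibition above the screen-wide mean plus 3 SD, about 51%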;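 also: 0% = DMSO wells and 100% = benzethonium chloride 70 µM positive control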). The note with it: K562-ABCB6 porphyrin accumulation, 1 h, at 10 µM, stronger effect = higher value.
A short description of assay [16]: promoters of myeloid differentiation in arrested cells, primary screen, cell-based, GFP/MAC1 double positive, flow cytometry, validation set (AID 588685;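 active = differentiation response of at least 50%, scaled between solvent and reference control, from cells with both markers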;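 also: compound exposure lasts four days before antibody staining and flow analysis; 0% = DMSO wells and 100% = 5 µM fulvestrant positive control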). The note with it: ER-HoxA9 marrow cells, stronger effect = higher value, normalized: vehicle 0, fulvestrant 100.

Results filed as inconclusive are left out. Calls of active or inactive are those of the source.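 The calls were made as follows, unless noted: active = GFP signal, as percent of the solvent control, above the screen mean plus 3 SD, about 149; inconclusive = no reading because the compound's own fluorescence upset strain identification; inactive = the rest.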

As usually defined, the inhibition is the drop in the measured response relative to a control, in per cent.

Chain of Beta-adrenergic receptor kinase 1 (Homo sapiens) (P25098 whole entry, looked up): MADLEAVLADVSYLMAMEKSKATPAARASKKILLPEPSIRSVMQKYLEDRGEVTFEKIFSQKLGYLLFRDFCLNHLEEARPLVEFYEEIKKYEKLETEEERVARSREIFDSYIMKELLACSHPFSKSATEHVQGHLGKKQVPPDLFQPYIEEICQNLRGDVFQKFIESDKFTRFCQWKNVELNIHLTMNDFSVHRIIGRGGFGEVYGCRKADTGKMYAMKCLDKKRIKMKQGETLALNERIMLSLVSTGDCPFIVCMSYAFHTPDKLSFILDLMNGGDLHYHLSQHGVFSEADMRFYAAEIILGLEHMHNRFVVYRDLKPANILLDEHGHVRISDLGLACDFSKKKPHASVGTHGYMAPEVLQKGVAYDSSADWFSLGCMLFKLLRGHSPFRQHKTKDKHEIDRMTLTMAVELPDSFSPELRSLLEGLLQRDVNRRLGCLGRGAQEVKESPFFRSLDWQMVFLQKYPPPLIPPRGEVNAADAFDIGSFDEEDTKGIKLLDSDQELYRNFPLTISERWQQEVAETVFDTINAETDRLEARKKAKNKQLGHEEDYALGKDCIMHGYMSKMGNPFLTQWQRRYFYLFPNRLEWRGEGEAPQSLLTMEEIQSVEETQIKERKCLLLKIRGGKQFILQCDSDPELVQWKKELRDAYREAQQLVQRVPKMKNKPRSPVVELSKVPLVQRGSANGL
Chain of ATP-binding cassette sub-family B member 6 (Homo sapiens) (Q9NP58 whole entry, looked up): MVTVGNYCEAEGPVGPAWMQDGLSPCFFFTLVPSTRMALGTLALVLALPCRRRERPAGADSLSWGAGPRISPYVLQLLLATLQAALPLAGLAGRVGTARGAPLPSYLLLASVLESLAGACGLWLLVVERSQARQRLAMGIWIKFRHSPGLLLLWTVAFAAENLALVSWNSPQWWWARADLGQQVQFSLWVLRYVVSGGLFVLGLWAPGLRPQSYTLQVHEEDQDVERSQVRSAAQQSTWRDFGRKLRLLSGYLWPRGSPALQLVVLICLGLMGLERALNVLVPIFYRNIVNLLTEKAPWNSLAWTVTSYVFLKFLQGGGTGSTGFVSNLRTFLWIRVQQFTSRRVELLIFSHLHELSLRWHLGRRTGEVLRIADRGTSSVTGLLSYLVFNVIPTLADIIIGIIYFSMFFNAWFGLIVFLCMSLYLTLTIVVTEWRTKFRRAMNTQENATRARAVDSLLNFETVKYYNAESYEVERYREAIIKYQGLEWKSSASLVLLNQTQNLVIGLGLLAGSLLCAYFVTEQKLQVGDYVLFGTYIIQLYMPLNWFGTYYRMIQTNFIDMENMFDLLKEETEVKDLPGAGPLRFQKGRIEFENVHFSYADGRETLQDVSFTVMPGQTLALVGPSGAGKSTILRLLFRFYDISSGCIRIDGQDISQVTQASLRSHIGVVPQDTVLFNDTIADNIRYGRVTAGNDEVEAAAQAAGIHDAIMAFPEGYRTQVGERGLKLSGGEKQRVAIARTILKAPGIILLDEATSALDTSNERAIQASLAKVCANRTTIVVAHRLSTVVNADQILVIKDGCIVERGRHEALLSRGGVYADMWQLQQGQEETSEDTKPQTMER

As to `COC(=O)C1=C(C)NC(C)=C([N+](=O)[O-])C1c1ccccc1C(F)(F)F` (stereo not drawn), in assay [1], the percent of DMSO control GFP is 101% (inactive). In addition, the GFP response vs DMSO was 110% (inactive) in assay [2] and 97% (inactive) in assay [4]. Further, the percent response of DMSO control in [3] is 98.6% (inactive). In addition, the GFP response, % of DMSO in assay [5] was 105% (inactive). This compound returned a double positive events in assay [6] of 58.2%. The vesicle binding response in [6] is 160% (inactive). For the same compound, the values for the inhibition in assay [7], in assay [11] and in assay [15] were 9.63% (inactive), -3.68% (inactive) and 4% (inactive), respectively. Besides, the superoxide response (% of plate) in assay [8] is 102% (inactive). Also, in assay [9], the aptamer binding inhibition is 0% (inactive). Further, the response in assay [10] was 4.56% (inactive); in assay [12], 3.77% (inactive). For the same compound, the binding (% of control) in assay [13] is 106% (inactive). Moreover, in [14], the efflux inhibition (fraction of control) is -0.3 (inactive). In addition, the differentiation response in [16] is -7.5% (inactive).

For the compound `COc1ccc(CCn2c(C)nc3c(c(=O)c4ccccc4n3C)c2=O)cc1`, in assay [1], the percent of DMSO control GFP is 98.6% (inactive). Further, the GFP response vs DMSO is 102% (inactive) in assay [2] and 104% (inactive) in [4]. For the same compound, the percent response of DMSO control in assay [3] was 103% (inactive). For the same compound, the GFP response, % of DMSO in [5] was 116% (inactive). This compound yielded a double positive events in assay [6] of 61.1%. Further, the vesicle binding response in assay [6] is 155% (inactive). In addition, the inhibition is -8.78% (inactive) in assay [7], 7.96% (inactive) in assay [11] and 5% (inactive) in [15]. Moreover, in assay [8], the superoxide response (% of plate) is 96.8% (inactive). Further, the aptamer binding inhibition in [9] was 5% (inactive). The response in assay [10] was -29.5% (inactive); in assay [12], 7.85% (inactive). Moreover, in assay [13], the binding (% of control) is 101% (inactive). For the same compound, in assay [14], the efflux inhibition (fraction of control) was 0.21 (inactive). For the same compound, the differentiation response in [16] is 16.7% (inactive).

Turning to `CC(C)C(=O)Nc1ccc2c3c(cccc13)CC2`, the percent of DMSO control GFP in assay [1] was 95% (inactive). For the same compound, the GFP response vs DMSO in assay [2] is 98.5% (inactive); in [4] it was 124% (inactive). The percent response of DMSO control in assay [3] is 92% (inactive). Moreover, the GFP response, % of DMSO in [5] is 102% (inactive). Further, the double positive events in assay [6] was 62.6%. Also, in [6], the vesicle binding response is 191% (inactive). The inhibition is 10.5% (inactive) in assay [7], 18.6% (inactive) in assay [11] and 8% (inactive) in assay [15]. Moreover, the superoxide response (% of plate) in [8] is 99.4% (inactive). Further, in assay [9], the aptamer binding inhibition was 5% (inactive). Moreover, the response in [10] is 21.1% (inactive); in assay [12] it was -2.45% (inactive). For the same compound, the binding (% of control) in [13] is 94.9% (inactive). Further, the efflux inhibition (fraction of control) in assay [14] is -0.24 (inactive). Also, the differentiation response in [16] is 5.6% (inactive).

Regarding `CCc1cc(-c2[nH]ncc2-c2ccc3c(c2)OCO3)c(O)cc1O`, the percent of DMSO control GFP in assay [1] is 99.8% (inactive). Further, the GFP response vs DMSO is 102% (inactive) in assay [2] and 95.1% (inactive) in [4]. Also, the percent response of DMSO control in [3] is 105% (inactive). Besides, the GFP response, % of DMSO in assay [5] is 99.5% (inactive). Further, the double positive events in assay [6] was 58.3%. For the same compound, the vesicle binding response in assay [6] is 13.8% (inactive). Moreover, the inhibition was 9.71% (inactive) in assay [7], -19.7% (inactive) in assay [11] and 4% (inactive) in [15]. Also, the superoxide response (% of plate) in assay [8] is 92.1% (inactive). The aptamer binding inhibition in assay [9] is 3% (inactive). The response was 4.41% (inactive) in [10] and 0.5% (inactive) in [12]. The binding (% of control) in assay [13] was 107% (inactive). In addition, the efflux inhibition (fraction of control) in assay [14] is -0.34 (inactive). Moreover, in [16], the differentiation response was -3.4% (inactive).

(Values after PubChem BioAssay.)
